Only some compounds are listed: those with a hit (about 4% of all), similar ones and a draw of the others.
TWEAK Fn14 block: inhibitors of TWEAK-Fn14 interaction signaling. inhibition, % at 10 µM. TWEAK-stimulated Fn14 reporter cells, luciferase luminescence, 8 h. actives 2% (n = 360,000); in the data active = inhibition above about 50%
HIF-2a block: inhibitors of HIF-2a. 786-0 RCC cells HIF-2a reporter, luciferase luminescence, overnight. inhibition, % at 18.8 µM. actives 0.72% (n = 360,000);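 active = inhibition of the luminescence signal of 40% or more relative to plate controls, in a single-dose primary screen at 18.75 µM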
TROY signal inh: TROY signaling inhibition; actives 0.98% (n = 360,000); inhibition, % at 10 µM; AID 1347056; Q293 LMP1-TROYcd NF-kB luciferase reporter, 4 h;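 active = compounds whose plate-normalised and pattern-corrected inhibition of the luciferase reporter signal at the single screening dose is 50% or more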
EBV LMP1 NFkB: Epstein-Barr LMP1 NF-kappaB reporter inhibition. LMP1-induced NF-kappaB luciferase reporter cells, luminescence. inhibition, % at 12.5 µM. actives 0.69% (n = 350,000). AID 504558; in the data active = inhibition above about 41%
Peg3 prom inh: reduces Peg3 promoter-driven luciferase expression in HeLa; HeLa PEG-Prom luciferase reporter, luminescence, overnight; actives 1.7% (n = 360,000); inhibition, % at 20 µM; AID 588405;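 active = inhibition of at least 50% at 20 µM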
MITF TRPM1 inh: inhibitors of MITF-driven TRPM1 promoter in melanoma cells; SK-MEL-5 TRPM1 promoter luciferase, 24 h; inhibition, % at 12.5 µM; actives 0.83% (n = 330,000);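 active = mean inhibition across replicates of 60% or more, whatever share of single replicates reaches that level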
Mdm2 MdmX conf: confirmation of inhibitors of human Mdm2/MdmX interaction, set 2 | shares compounds with HIF-2a block | SaOS-2 split-luciferase Mdm2/MdmX complementation, luminescence | inhibition, % at 8 µM | actives 99% (n = 740) | AID 504601;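 active = mean inhibition of the luminescence signal across two replicates at or above 26 percent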
Target sequence (O15151 whole entry, looked up): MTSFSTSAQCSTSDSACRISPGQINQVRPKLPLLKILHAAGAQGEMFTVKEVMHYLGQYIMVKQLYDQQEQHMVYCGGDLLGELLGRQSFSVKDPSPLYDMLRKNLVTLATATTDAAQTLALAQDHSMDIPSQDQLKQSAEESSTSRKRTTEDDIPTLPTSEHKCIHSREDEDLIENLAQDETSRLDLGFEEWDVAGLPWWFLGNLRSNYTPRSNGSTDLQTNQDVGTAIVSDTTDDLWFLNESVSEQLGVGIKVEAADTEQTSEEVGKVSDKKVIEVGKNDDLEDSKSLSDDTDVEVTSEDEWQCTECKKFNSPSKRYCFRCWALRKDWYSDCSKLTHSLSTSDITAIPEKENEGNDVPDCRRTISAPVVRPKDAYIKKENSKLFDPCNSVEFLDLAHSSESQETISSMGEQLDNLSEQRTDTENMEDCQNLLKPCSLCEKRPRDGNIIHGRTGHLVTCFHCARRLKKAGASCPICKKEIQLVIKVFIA
Target sequence (Q00987 whole entry, looked up): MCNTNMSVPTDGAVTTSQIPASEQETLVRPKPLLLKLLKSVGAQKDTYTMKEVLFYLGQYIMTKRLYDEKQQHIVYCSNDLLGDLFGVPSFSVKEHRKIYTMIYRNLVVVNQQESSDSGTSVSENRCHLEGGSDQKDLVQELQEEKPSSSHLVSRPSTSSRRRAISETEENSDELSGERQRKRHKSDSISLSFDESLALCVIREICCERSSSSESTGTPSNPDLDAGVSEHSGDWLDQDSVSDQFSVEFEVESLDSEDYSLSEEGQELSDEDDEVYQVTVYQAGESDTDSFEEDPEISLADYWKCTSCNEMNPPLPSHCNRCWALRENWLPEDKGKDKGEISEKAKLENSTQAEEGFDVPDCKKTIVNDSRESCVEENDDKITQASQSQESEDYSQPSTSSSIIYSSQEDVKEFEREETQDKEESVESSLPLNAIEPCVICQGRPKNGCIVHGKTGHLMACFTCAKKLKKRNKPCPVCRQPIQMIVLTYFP
HIF-2a conf: HIF-2a inhibition, single concentration confirmation; shares compounds with HIF-2a block; inhibition, % at 18.8 µM; actives 56% (n = 1,800); AID 651580; 786-0 RCC cells, HIF-2a luciferase reporter luminescence, overnight;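 active = mean inhibition across four replicates of at least 40 percent at the single tested concentration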
HIF-1a counter: inhibits HIF-1a reporter, a counter-screen for HIF-2a inhibitors. shares compounds with HIF-2a block. MiaPaCa-2 HIF-1a luciferase reporter, desferoxamine, overnight. inhibition, % at 18.8 µM. actives 72% (n = 1,800);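 active = mean inhibition of the reporter signal across four replicates at the single tested dose of 50% or more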
A number is an active result; ! = a repeat was not active.

O=C(Cn1ncc(Cl)c(Cl)c1=O)NC1CCCCC1 was read as TWEAK Fn14 block 84, HIF-2a block 86, TROY signal inh inactive, EBV LMP1 NFkB inactive, Peg3 prom inh 100, MITF TRPM1 inh 96, Mdm2 MdmX conf 103, HIF-2a conf inactive and HIF-1a counter 102.
Screening CCCNC(=O)c1cc2c(c(-c3cccc(-c4ccccc4F)c3)n1)[C@@H](CCO)N(C(=O)CC1CC1)C2 returned TWEAK Fn14 block inactive, HIF-2a block inactive and TROY signal inh inactive.
Screening NC(=O)C1CCN(C(=O)c2cc(-c3ccc(Cl)s3)nc3ccccc23)CC1 returned TWEAK Fn14 block inactive, HIF-2a block inactive, TROY signal inh inactive, EBV LMP1 NFkB inactive, Peg3 prom inh inactive and MITF TRPM1 inh inactive.
Screening COCCNC(=O)c1c[nH]c2ccc(S(=O)(=O)N3CCc4ccccc43)cc2c1=O returned TWEAK Fn14 block inactive, HIF-2a block 47, TROY signal inh inactive, EBV LMP1 NFkB inactive, Peg3 prom inh 51, MITF TRPM1 inh inactive, HIF-2a conf inactive and HIF-1a counter 93.
For Brc1cc(Br)c2ncnc(N3CCCCC3)c2c1 the results were TWEAK Fn14 block inactive, HIF-2a block 54, TROY signal inh inactive, EBV LMP1 NFkB inactive, Peg3 prom inh 56, MITF TRPM1 inh inactive, HIF-2a conf inactive and HIF-1a counter 88.
Screening CC(=O)Nc1ccc(Oc2sc(C(=O)c3ccccc3)c(N)c2C#N)cc1 returned TWEAK Fn14 block 53, HIF-2a block 54, TROY signal inh inactive, EBV LMP1 NFkB inactive, Peg3 prom inh inactive, MITF TRPM1 inh inactive, HIF-2a conf 43 and HIF-1a counter inactive.
COC(=O)C(=C/C(C)=C/c1cccnc1)C(=O)OC was read as TWEAK Fn14 block 65, HIF-2a block 43, TROY signal inh inactive, EBV LMP1 NFkB inactive, Peg3 prom inh 60, MITF TRPM1 inh inactive, HIF-2a conf inactive and HIF-1a counter inactive.
Screening COc1ccccc1OCC(=O)NNC(=O)c1ccoc1C returned TWEAK Fn14 block inactive, HIF-2a block inactive, TROY signal inh inactive, EBV LMP1 NFkB inactive, Peg3 prom inh inactive and MITF TRPM1 inh inactive.
COc1ccc(/C=N/Nc2ncc(-c3ccccc3)cn2)c(OC)c1 was read as TWEAK Fn14 block inactive, HIF-2a block inactive, TROY signal inh inactive, EBV LMP1 NFkB inactive, Peg3 prom inh inactive and MITF TRPM1 inh inactive.
Screening Brc1ccccc1/C=N/N1CCCCC1 returned TWEAK Fn14 block inactive, HIF-2a block 45, TROY signal inh inactive, EBV LMP1 NFkB inactive, Peg3 prom inh inactive, MITF TRPM1 inh inactive, HIF-2a conf inactive and HIF-1a counter inactive.
Screening O=C(NC1CCCC1)C(c1ccccc1)n1c(CSCCOc2ccccc2)nc2ccccc21 (stereo not drawn) returned HIF-2a block 65, HIF-2a conf 79 and HIF-1a counter 66.
Screening Cc1cccc(-c2cnc3cccnn23)c1 returned TWEAK Fn14 block inactive, HIF-2a block inactive, TROY signal inh inactive and Peg3 prom inh inactive.
Cc1ccc(C(C)C)c(OCC(=O)Nc2ccc3c(c2)nc(CCN2CCCCC2)n3C)c1 was read as TWEAK Fn14 block inactive, HIF-2a block inactive, TROY signal inh inactive, EBV LMP1 NFkB inactive, Peg3 prom inh 105, MITF TRPM1 inh 95 and Mdm2 MdmX conf 101.
`CCN(CC)S(=O)(=O)c1ccc(C)c(NC(=O)CNCc2ccccc2OC)c1` gave TWEAK Fn14 block inactive, HIF-2a block inactive, TROY signal inh inactive, EBV LMP1 NFkB inactive, Peg3 prom inh inactive and MITF TRPM1 inh inactive.
`O=C(Nc1ccc2ccccc2c1)c1ccccc1Cl` gave TWEAK Fn14 block inactive, HIF-2a block inactive, TROY signal inh inactive, EBV LMP1 NFkB inactive and Peg3 prom inh inactive.
Screening Cc1nc(SCC(=O)N2CCOCC2)c2c(C)c(C)sc2n1 returned TWEAK Fn14 block inactive, HIF-2a block inactive, TROY signal inh inactive, EBV LMP1 NFkB inactive, Peg3 prom inh inactive and MITF TRPM1 inh inactive.
Screening CC(NC(=O)c1ccccc1)c1nc2ccccc2n1Cc1ccc(C#N)cc1 (stereo not drawn) returned TWEAK Fn14 block inactive, HIF-2a block inactive, TROY signal inh inactive, EBV LMP1 NFkB inactive, Peg3 prom inh inactive and MITF TRPM1 inh inactive.
For CCCCN(C(=O)CC1CCCCC1)c1c(N)n(CCCC)c(=O)[nH]c1=O the results were TWEAK Fn14 block inactive, HIF-2a block inactive, TROY signal inh inactive, EBV LMP1 NFkB inactive and Peg3 prom inh inactive.
For COc1cccc(NC(=O)CSc2nc3c([nH]c4ccccc43)c(=O)n2C)c1 the results were TWEAK Fn14 block inactive, HIF-2a block 51, TROY signal inh inactive, EBV LMP1 NFkB inactive, Peg3 prom inh 59, MITF TRPM1 inh inactive, HIF-2a conf inactive and HIF-1a counter inactive.
Cn1c(=O)c2c(nc(CN3CCc4ccccc4C3)n2Cc2cccc(Cl)c2)n(C)c1=O was read as TWEAK Fn14 block inactive, HIF-2a block 43, TROY signal inh inactive, EBV LMP1 NFkB inactive, Peg3 prom inh inactive, HIF-2a conf inactive and HIF-1a counter 76.
`Cc1ccc(C(=O)O/N=C(\N)c2ccccn2)c(C)c1` gave TWEAK Fn14 block 104, HIF-2a block 89, TROY signal inh 87, EBV LMP1 NFkB 87, Peg3 prom inh 106, MITF TRPM1 inh 96 and Mdm2 MdmX conf 101.
`COC(=O)c1cccc(-c2noc(-c3ccccc3F)n2)c1` gave TWEAK Fn14 block inactive, HIF-2a block 52, TROY signal inh inactive, EBV LMP1 NFkB inactive, Peg3 prom inh inactive, MITF TRPM1 inh inactive, HIF-2a conf 65 and HIF-1a counter inactive.
O=c1c2ccccc2nc(/C=C/c2ccc([N+](=O)[O-])o2)n1CCCO was read as TWEAK Fn14 block inactive, HIF-2a block 80, TROY signal inh inactive, EBV LMP1 NFkB 84, Peg3 prom inh 104, MITF TRPM1 inh 98, HIF-2a conf 54 and HIF-1a counter 106.
Screening CCc1c(C)nc(Nc2nc(C)c3ccc(OC)cc3n2)[nH]c1=O returned TWEAK Fn14 block inactive, HIF-2a block inactive, TROY signal inh inactive, EBV LMP1 NFkB inactive, Peg3 prom inh inactive and MITF TRPM1 inh inactive.
Screening CC(=O)Nc1cc(-c2ccoc2)cn2c(-c3ccccc3)cnc12 returned TWEAK Fn14 block inactive, HIF-2a block inactive, TROY signal inh inactive and Peg3 prom inh inactive.

Screens from PubChem.
